According to PubChem BioAssay (NCATS):
Several values for one entry are separate records, joined by “and”; a condition that tells them apart may be missing. Equal entries are not always repeated. Inconclusive results are not listed. Activity calls are given as the source filed them. Unless noted, the call rests on the fitted dose curve; in most records, active means well fitted curve in the direction sought with a large enough effect; inconclusive means small, poorly fitted or top-dose-only effect, or another doubt; inactive means no such curve, though single readings can be large; an effect the other way counts as inactive or inconclusive. Square brackets hold non-standard residues; d marks the D form. Peptide text beside a SMILES is read from it. pGlu = O=C1CC[C@@H](C(=O)O)N1

Experiments:
[1] = Cell Viability - LYMP2-004 (AID 966);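 further: cells exposed to compound for 24 h; nearly all actives have a fitted effect of over 65% in size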; further: potency means the concentration at half of the fitted maximal effect
Summary of the method: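 Viable-cell number estimated from ATP luminescence (CellTiter-Glo) in 2500 human lymphoblastoid cells/well after 24 hr at 37 C with compound. AC50 fitted to the standard Hill equation.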

[2] = Cell Viability - LYMP2-022 (AID 987); further: nearly all actives have a fitted effect of over 55% in size
Summary of the method: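 In this qHTS cytotoxicity screen, compound titrations were incubated 24 hr at 37 C with human lymphoblastoid cells in complete medium. Luciferase-based ATP luminescence provided the viability signal.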

[3] = biological target: Ubiquitin carboxyl-terminal hydrolase 1 (Homo sapiens) (UniProt O94782); assay: Inhibitors of USP1/UAF1: Pilot qHTS (AID 504865); further: nearly all actives have a fitted effect of over 35% in size; further: potency means the concentration at half of the fitted maximal effect
Sequence of Ubiquitin carboxyl-terminal hydrolase 1 (Homo sapiens) (O94782 whole entry, looked up): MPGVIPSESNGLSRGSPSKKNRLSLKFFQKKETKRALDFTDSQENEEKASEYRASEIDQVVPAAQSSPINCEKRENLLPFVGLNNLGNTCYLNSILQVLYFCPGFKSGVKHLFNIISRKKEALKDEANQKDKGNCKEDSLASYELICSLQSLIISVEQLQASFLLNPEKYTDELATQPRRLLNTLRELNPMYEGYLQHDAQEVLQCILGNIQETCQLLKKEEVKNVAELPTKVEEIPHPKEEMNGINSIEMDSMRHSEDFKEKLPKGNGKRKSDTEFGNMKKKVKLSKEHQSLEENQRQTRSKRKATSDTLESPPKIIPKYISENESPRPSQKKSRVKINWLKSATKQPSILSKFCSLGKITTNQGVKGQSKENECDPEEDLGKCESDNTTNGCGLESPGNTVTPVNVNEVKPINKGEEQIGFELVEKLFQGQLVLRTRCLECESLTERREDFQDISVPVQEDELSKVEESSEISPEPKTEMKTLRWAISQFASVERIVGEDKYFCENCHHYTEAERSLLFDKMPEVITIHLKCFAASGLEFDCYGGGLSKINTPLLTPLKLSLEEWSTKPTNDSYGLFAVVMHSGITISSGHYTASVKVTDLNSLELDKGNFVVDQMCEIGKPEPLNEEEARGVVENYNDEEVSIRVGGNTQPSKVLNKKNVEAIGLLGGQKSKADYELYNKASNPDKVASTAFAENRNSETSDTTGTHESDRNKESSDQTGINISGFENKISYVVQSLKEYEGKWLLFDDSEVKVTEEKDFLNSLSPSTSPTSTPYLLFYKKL
Summary of the method: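 In 50mM HEPES pH 7.8 containing 0.5mM EDTA, 1mM TCEP, 0.1 mg/ml BSA and 0.01% Tween-20, 1nM USP1/UAF1 is exposed to compound for 15 min, then Ub-Rho (150nM final) is added and fluorescence is read over time.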

[4] = biological target: Luciferin 4-monooxygenase (Photinus pyralis) (UniProt P08659); assay: Biochemical firefly luciferase enzyme assay for NPC (AID 624030); further: nearly all actives have a fitted effect of over 70% in size; further: potency means the concentration at half of the fitted maximal effect
Sequence of Luciferin 4-monooxygenase (Photinus pyralis) (P08659 whole entry, looked up): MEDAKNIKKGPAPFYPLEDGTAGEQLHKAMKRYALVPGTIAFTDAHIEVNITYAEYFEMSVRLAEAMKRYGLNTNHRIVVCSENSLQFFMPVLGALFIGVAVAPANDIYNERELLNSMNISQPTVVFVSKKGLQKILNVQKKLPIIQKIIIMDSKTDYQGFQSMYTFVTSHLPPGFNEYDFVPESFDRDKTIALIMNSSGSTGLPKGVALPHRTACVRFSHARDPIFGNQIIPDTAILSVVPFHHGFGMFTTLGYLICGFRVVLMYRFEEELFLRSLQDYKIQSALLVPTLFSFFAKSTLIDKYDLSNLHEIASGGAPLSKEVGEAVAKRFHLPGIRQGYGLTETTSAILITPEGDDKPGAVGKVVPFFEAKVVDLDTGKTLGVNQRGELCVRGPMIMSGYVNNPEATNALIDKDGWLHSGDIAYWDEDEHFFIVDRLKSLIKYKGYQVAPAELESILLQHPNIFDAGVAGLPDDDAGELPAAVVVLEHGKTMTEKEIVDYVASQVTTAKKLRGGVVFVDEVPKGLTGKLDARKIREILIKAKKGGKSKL
Summary of the method: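 Counter-screen for direct inhibition of the luciferase enzyme by approved-drug library compounds, run at 10 nM enzyme in 50 mM Tris acetate (final). Luminescence was read within 5 min of enzyme-buffer addition and normalized to PTC124 versus DMSO (0%).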

AA1029 = assay: qHTS profiling for inhibitors of Plasmodium falciparum proliferation (AID 504749); further: nearly all actives have a fitted effect of over 60% in size; further: potency means the concentration at half of the fitted maximal effect; settings: P. falciparum in erythrocytes, SYBR Green DNA, 72 h; series mostly up to 28.7 µM
Summary of the method: (§1)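 Fluorescence of SYBR Green-bound parasite DNA, read at 485/535 nm, served as the growth measure. Infected erythrocytes were cultured with compound 72 h; artemisinin (0.29 uM) and DMSO wells defined the normalization range.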

AS120 = assay: as above; settings: P. falciparum in erythrocytes, SYBR Green DNA, 72 h; series mostly up to 28.7 µM
Summary of the method: as §1

ATS189 = assay: as above; settings: P. falciparum in erythrocytes, SYBR Green DNA, 72 h; series mostly up to 28.7 µM
Summary of the method: as §1

ATS95 = assay: as above; settings: P. falciparum in erythrocytes, SYBR Green DNA, 72 h; series mostly up to 28.7 µM
Summary of the method: as §1

CP238 = assay: as above; settings: P. falciparum in erythrocytes, SYBR Green DNA, 72 h; series mostly up to 28.7 µM
Summary of the method: as §1

CP247 = assay: as above; settings: P. falciparum in erythrocytes, SYBR Green DNA, 72 h; series mostly up to 28.7 µM
Summary of the method: as §1

CP262 = assay: as above; settings: P. falciparum in erythrocytes, SYBR Green DNA, 72 h; series mostly up to 28.7 µM
Summary of the method: as §1

CP265 = assay: as above; settings: P. falciparum in erythrocytes, SYBR Green DNA, 72 h; series mostly up to 28.7 µM
Summary of the method: as §1

CP286 = assay: as above; settings: P. falciparum in erythrocytes, SYBR Green DNA, 72 h; series mostly up to 28.7 µM
Summary of the method: as §1

GB4 = assay: as above; settings: P. falciparum in erythrocytes, SYBR Green DNA, 72 h; series mostly up to 28.7 µM
Summary of the method: as §1

PAD = assay: as above; settings: P. falciparum in erythrocytes, SYBR Green DNA, 72 h; series mostly up to 28.7 µM
Summary of the method: as §1

PC15 = assay: as above; settings: P. falciparum in erythrocytes, SYBR Green DNA, 72 h; series mostly up to 28.7 µM
Summary of the method: as §1

TAB165 = assay: as above; settings: P. falciparum in erythrocytes, SYBR Green DNA, 72 h; series mostly up to 28.7 µM
Summary of the method: as §1

[5] = Cell Viability - LYMP2-026 (AID 989);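 further: cells exposed to compound for 24 h at 37 °C; nearly all actives have a fitted effect of over 50% in size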; further: potency means the concentration at half of the fitted maximal effect
Summary of the method: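 Acute toxicity screen in complete culture medium, with 24 hr compound exposure at 37 C. Viability read as cellular ATP via luciferase reaction, with tetraoctylammonium bromide (6.4pM to 92 uM) as positive control.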

[6] = biological target: Retinoic acid receptor RXR-alpha (Homo sapiens) (UniProt P19793); assay: qHTS assay for small molecule agonists of retinoid X receptor alpha signaling (AID 588544; calls by dose curve)
Sequence of Retinoic acid receptor RXR-alpha (Homo sapiens) (P19793 whole entry, looked up): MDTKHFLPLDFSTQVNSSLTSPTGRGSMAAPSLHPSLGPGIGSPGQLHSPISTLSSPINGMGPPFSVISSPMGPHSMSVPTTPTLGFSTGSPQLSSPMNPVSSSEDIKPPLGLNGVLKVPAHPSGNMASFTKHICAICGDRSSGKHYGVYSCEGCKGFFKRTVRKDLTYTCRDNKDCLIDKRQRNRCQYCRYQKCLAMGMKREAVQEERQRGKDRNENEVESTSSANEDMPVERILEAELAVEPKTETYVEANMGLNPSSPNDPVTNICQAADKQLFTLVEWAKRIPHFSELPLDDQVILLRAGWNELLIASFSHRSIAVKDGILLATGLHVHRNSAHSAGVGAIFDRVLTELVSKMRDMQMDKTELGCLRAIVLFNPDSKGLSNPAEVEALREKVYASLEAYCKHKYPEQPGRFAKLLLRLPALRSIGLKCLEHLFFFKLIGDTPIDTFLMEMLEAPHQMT

Measured: Potency

C1OCOCO1
not listed: [5] | [6]
inactive: all other assays above

CC(C)=CCCC(C)CCO (stereo unspecified)
inactive: [1] | [5] | [3]

CC(C)(CO)C(O)C(=O)NCCCC(=O)O (stereo unspecified)
active: AS120 0.0071 µM | ATS189 2.82 µM | CP238 17.8 µM | CP247 0.0112 µM | CP265 0.0141 µM | CP286 10 µM | TAB165 0.0398 µM
not listed: [1] | [2] | [5] | [6]
inactive: all other assays above

CN(C)CCCCCCN(C)C
not listed: [1] | [3] | [5]
inactive: all other assays above

O=C(O)c1ccc(O)cc1O
inactive: [6]

COc1cc([C@@H]2c3cc4c(cc3[C@@H](O[C@@H]3O[C@@H]5CO[C@@H](C)O[C@H]5[C@H](O)[C@H]3O)[C@H]3COC(=O)[C@H]23)OCO4)cc(OC)c1OP(=O)(O)O
inactive: [4]

COC(=O)c1ccc(C)cc1
inactive: [1] | [5]

CCNC(=O)[C@H]1CCCN1C(=O)[C@H](CCCN=C(N)N)NC(=O)[C@H](CC(C)C)NC(=O)[C@H](CC(C)C)NC(=O)[C@@H](Cc1ccc(O)cc1)NC(=O)[C@H](CO)NC(=O)[C@@H](Cc1c[nH]c2ccccc12)NC(=O)[C@H](Cc1cnc[nH]1)NC(=O)[C@@H]1CCC(=O)N1 ([pGlu]H[dW]S[dY]LLR[dP]-NHEt)
inactive: [4]

CC(=O)OC/C=C(\C)CCC=C(C)C
inactive: [2] | [5]

Cc1c(N=C=O)cccc1N=C=O
inactive: [5] | [6]

CCCCCCCCO
inactive: [5]

CCO[Si](CCCN)(OCC)OCC
inactive: [1] | [2]

CCC(C)c1ccccc1O (stereo unspecified)
inactive: [6]

COc1ccccc1CNc1ncnc2ccc(-c3cccc(NS(C)(=O)=O)c3)cc12
inactive: [3]

Nc1ccc(S(=O)(=O)O)cc1
inactive: [1]

COCCn1c(=O)c(-c2cccs2)nc2cnc(N3CCNCC3)nc21
inactive: [3]

Cc1ccc([N+](=O)[O-])cc1N
inactive: [2]

Nc1ccc(Cl)cc1Cl
inactive: [5]

NC1=NC(S)C2N=CN=C2N1 (stereo unspecified)
active: [1] 7.94 µM | [5] 12.6 µM
not listed: [2] | [4] | [6]
inactive: all other assays above

CCCCC(CC)CN (stereo unspecified)
inactive: [1]

COC(=O)CCCCC(=O)OC
inactive: [5] | [6]

c1ccc2c(c1)c1cccc3ccc4cccc2c4c31
inactive: [2]

O=C(O)CC(C(=O)O)C(CC(=O)O)C(=O)O (stereo unspecified)
inactive: [2]

COc1ccccc1CNc1nc(-c2ccoc2)nc2ccccc12
inactive: [3]

O=C(/C=C/c1ccc(O)c(O)c1)O[C@@H](C(=O)O)[C@@H](OC(=O)/C=C/c1ccc(O)c(O)c1)C(=O)O
inactive: [1] | [2] | [6]

S=C1NC=NC2N=CNC12 (stereo unspecified)
not listed: [1] | GB4 | [5] | [6]
inactive: all other assays above

COC(=O)c1ccc(C=O)cc1
inactive: [1] | [2]

CCO
inactive: [2] | [6]

Clc1cc(Cl)c(Cl)c(Cl)c1Cl
inactive: [2] | [6]

COc1ccccc1-c1nc(NC2CC2)c2ccccc2n1
inactive: [3]

CCCCOCCO
inactive: [1] | [5]

O=NO
inactive: [2] | [5]

CN(C)C=O
inactive: [1] | [2] | [5]

Cc1ccccc1C
inactive: [5] | [6]

c1ccc2c(c1)[nH]c1ccccc12
inactive: [2]

OCCNCCO
inactive: [1] | [5]

O=C(O)c1cc(O)c2c(c1)[C@H]([C@H]1c3cc(C(=O)O)cc(O)c3C(=O)c3c(O[C@@H]4OC(CO)C(O)C(O)C4O)cccc31)c1cccc(O[C@@H]3OC(CO)C(O)C(O)C3O)c1C2=O (stereo partly specified)
active: [3] 10 µM | [4] 16.1 µM | GB4 15.1 µM
not listed: [1] | [2] | [5] | [6]
inactive: all other assays above

C=CCOC(=O)c1ccccc1C(=O)OCC=C
inactive: [1]

Clc1cc(Cl)c(Cl)cc1Cl
inactive: [1] | [6]

O=[N+]([O-])c1cccc(Cl)c1Cl
inactive: [2] | [5] | [6]

C=CC(=O)OCCOCCOCCOCCOC(=O)C=C
active: [5] 15.8 µM and 20 µM

COc1ccccc1CNc1nc(-c2ccc(C(=O)N(C)C)cc2)nc2ccccc12
inactive: [3]
